# Source: PubChem
# PfHsp40 rescue: compounds rescuing yeast from Plasmodium falciparum HSP40 toxicity. AID 504582. 0.68% of 340,000 active. S. cerevisiae expressing PfHsp40, growth rescue, ATP luminescence. growth rescue, % at 12.5 µM; in the data active = growth rescue above about 28%, passing the limit was not always enough; inconclusive = no clear call, values can overlap the other calls;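 also: yeast W303a lacking pdr1 and pdr3 grown in galactose medium; growth measured after three days at 30 °C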
# VHR inh abs: inhibitors of human VHR1 phosphatase (DUSP3); recombinant VHR phosphatase, pNPP absorbance; P51452; inhibition, % at 13.3 µM; AID 1654; 0.52% of 290,000 active; in the data active = inhibition above about 50%
# Target sequence (P51452 whole entry, looked up): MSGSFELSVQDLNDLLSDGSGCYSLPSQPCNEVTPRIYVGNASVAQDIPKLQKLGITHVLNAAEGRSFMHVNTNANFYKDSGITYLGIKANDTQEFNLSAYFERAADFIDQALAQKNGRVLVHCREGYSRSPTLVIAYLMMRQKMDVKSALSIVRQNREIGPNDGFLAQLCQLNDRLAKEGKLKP
# PriA SSB inh: blocks PriA binding to SSB C-terminal tail | 0.6% of 430,000 active | AlphaScreen SSBct-PriA binding, biotinylated peptide | inhibition, % at 33 µM; in the data active = inhibition mostly above about 37%, no sharp cut-off; inactive = mostly below about 20%;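 also: plate controls were negative control peptide for no effect and reference peptide for full effect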
# Mtb hypoxia rep: inhibitors of hypoxia-regulated fluorescent reporter in Mycobacterium tuberculosis | fluorescence inhibition, % (test concentration not listed) | 0.1% of 300,000 active | AID 1159583 | M. tuberculosis hypoxia-regulated fluorescent reporter, fluorescence; in the data active = fluorescence inhibition mostly above about 23%, no sharp cut-off; inactive = mostly below about 17%
# Sa RN4220 lethal: kills Staphylococcus aureus RN4220 | 0.33% of 330,000 active | S. aureus RN4220 growth, OD600, 16 h | inhibition, % (no concentration beside the values); in the data active = inhibition above about 85%;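 also: plate controls were untreated cells for no effect and reference antibiotic for full effect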
# ugtP null kill: compounds lethal to S. aureus RN4220 ugtP deletion mutant; OD600 growth, 16 h; 0.54% of 330,000 active; growth inhibition, % (no concentration beside the values); in the data active = growth inhibition above about 68%;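 also: plate controls were untreated wells for no effect and antibiotic for full effect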
# * marks the source's active call; other numbers are inactive results; i = inactive; ? = inconclusive; / = no result given; ! = repeats disagree. Rows were chosen to be rich in hits. Some 1.8% of all compounds tested hit in one or more screens of this group.
SMILES,PfHsp40 rescue,VHR inh abs,PriA SSB inh,Mtb hypoxia rep,Sa RN4220 lethal,ugtP null kill
COC(=O)Nc1nc2c(s1)CN(C(=O)NC(c1ccccc1)c1ccccc1)CC2,/,/,-6,/,/,/
CC1=C(C(=O)Nc2ccccc2)C(c2ccc(C)cc2)N=C(Nc2nc3ccccc3o2)N1 (configuration not stated),0,0,-15,37*,30,-10
CCOc1ccc(C=NN(C)c2ccccc2)cc1OC,/,/,39*,9,10,17
COC(=O)C1=C(C)N(Cc2ccccc2)C(=NCCCCO)NC1c1ccccc1 (configuration not stated),/,/,/,7,3,-5
Cc1nc(C)c(C(=O)NC(c2ccccc2)c2ccccc2)o1,/,/,3,/,/,/
CCC(C)[C@H](NC(=O)N1CCn2c1nc1ccccc12)C(=O)NCc1ccccc1 (some centres not stated),-1,50*,-1,2,0,-4
Cc1cc(-c2csc(NC(=O)c3ccc(=O)[nH]c3)n2)c(C)n1Cc1ccco1,-1,112*,25,-7,5,4
O=C(CNC(=O)/C=C/c1ccccc1)N=Nc1c(O)n(Cc2ccccc2)c2ccccc12,/,56*,/,-1,7,-17
COc1cc2c(cc1OC)CN(CC(=O)Nc1ccc(F)cc1)C(C(=O)O)C2 (configuration not stated),35*,2,-3,-2,5,5
CCCOC(=O)CC1C(=O)NCCN1Cc1cc(OC)cc(OC)c1 (configuration not stated),40*,-4,-2,13,13,8
Cn1nc([N+](=O)[O-])c(C(C#N)c2nc3ccccc3n2C)c(Cl)c1=O (configuration not stated),-2,-10,25,11,12,11
Cc1csc(NN=Cc2ccccn2)n1,/,/,58*,4,10,-7
O=S1(=O)[C@H]2C[C@@H]3C=C[C@@]2(CN1Cc1cccc(F)c1)O3,66*,5,-13,/,/,/
Cc1ccc(N(CCCCN2C(=O)c3ccccc3C2=O)C(=O)c2cccs2)cc1,1,28,66*,/,-7,-4
COC(=O)N=Nc1c(O)[nH]c2ccc(Br)cc12,-1,36,-10,10,5,9
CCN(C1CCCCC1)S(=O)(=O)c1ccc(C(=O)Nc2nnc(Cc3ccc(F)cc3)o2)cc1,/,/,-3,/,/,/
COc1ccc(C(=O)N2CCN(c3nc4c(OC)ccc(Cl)c4s3)CC2)cc1,/,/,-16,/,/,/
O=C(N/N=C/c1ccc(OC(=O)c2ccc3c(c2)OCO3)cc1)c1cncc(Br)c1,-1,51*,/,/,/,/
O=S(=O)(Cc1ccccc1Cl)NCC1CCN(c2nc3ccccc3s2)CC1,/,/,1,/,/,/
CC1CCCC/C1=N\Nc1ccc(S(N)(=O)=O)cc1[N+](=O)[O-] (configuration not stated),0,-7,/,/,/,/
CC(C)C[C@@H]1CN=C(N)N1C[C@@H]1CCCN1C[C@H](C)N1C[C@@H](Cc2ccccc2)N(CCc2ccc(Cl)c(Cl)c2)C1=N,0,/,-3,/,/,/
CCCC(=O)Nc1cccc2c1CCCC2,-2,-15,-4,6,3,-6
Cc1[nH]n(-c2ccccc2)c(=O)c1C(=O)c1ccc(Cl)cc1,96*,17,-4,-6,27,17
O=C(Nc1ccc(C(F)(F)F)cc1[N+](=O)[O-])c1ccccc1,/,/,68,/,/,/
O=C(c1ccc(Cl)cc1)N1CCN(c2ccc(F)cc2)CC1,110*,9,-6,/,3,4
SMILES,PfHsp40 rescue,VHR inh abs,PriA SSB inh,Mtb hypoxia rep,Sa RN4220 lethal,ugtP null kill
CCOC(=O)c1cn[nH]c1S(=O)(=O)Nc1cc(C)ccc1OC,/,/,-2,/,/,/
Cc1ccc(N2CCCS2(=O)=O)cc1NS(=O)(=O)Cc1cc(F)ccc1F,/,/,-12,/,/,/
COc1ccccc1[C@H]1c2c(cc(C)n(Cc3ccco3)c2=O)OC(=N)C1C#N (some centres not stated),/,/,-4,/,/,/
Cc1ccccc1C=CC(=O)c1ccc([N+](=O)[O-])o1,/,/,/,21,33,101*
CCOc1ccc(OCCNS(C)(=O)=O)cc1,/,/,-11,/,/,/
Cc1ccc(/C=C/C(=O)c2ccccc(=O)c2O)c(C)c1,183*,-8,20,11,19,-2
CCC1(C)NC(C(=O)O)Cc2c1[nH]c1ccccc21 (configuration not stated),0,60*,-18,5,8,7
CN1CCC/C1=C/C=C1\SC(=S)NC1=O,3,0,-1,41*,2,10
COC(=O)C1=C(C)NC(C)=C(C(=O)OCC(C)C)C1c1ccccc1[N+](=O)[O-] (configuration not stated),289*,/,3,/,/,/
O=C1NN(c2cccc(Br)c2)C(=O)/C1=C\c1ccc(N2CCOCC2)cc1,-1,53*,-4,-1,2,1
CN(O)/C=c1/ccc2c(n1)C(=O)C=CC=2,2,13,/,/,4,2
O=c1[nH]ncc2c3ccccc3n(Cc3ccccc3)c12,1,19,-3,7,3,-2
CCN(CC)C(=NS(=O)(=O)c1ccccc1C)c1ccccc1,/,/,-4,7,4,1
Cc1cc(C)c(O)c(CN(C)Cc2cc(Cl)cc(Cl)c2O)c1,2,/,-7,2,100*,86*
CCN(c1ccccc1)S(=O)(=O)c1ccc(C(=O)Nc2nnc(CSC)o2)cc1,40*,19,3,2,24,15
FC(F)(F)c1nc(SCc2ccc(Cl)cc2Cl)n[nH]1,299*,17,-15,0,81,83*
CC(C)S(=O)(=O)c1cnc(-c2ccccn2)nc1N,0,-1,2,-8,5,1
O=Cc1ccc2cccnc2n1,-1,-12,-4,-3,6,2
CCCCn1c(N)c(N(CC)C(=O)c2ccccc2C)c(=O)[nH]c1=O,1,52*,15,-1,3,1
Nc1nc(CSc2n[nH]c(-c3ccccc3)n2)nc(Nc2ccccc2)n1,68*,-2,2,/,4,6
COc1ccc(Br)c(C(=O)NCCn2ccnc2-c2ncccn2)c1,/,/,91*,/,/,/
O=C1c2ccccc2NC(c2ccc(-c3cccs3)o2)N1O (configuration not stated),58*,/,-4,12,8,-35
CCc1nnc(C2CCN(C(=O)Nc3cccc(OC)c3)CC2)s1,/,/,-14,/,/,/
Cn1nc(CNC(=O)C2COc3ccccc3O2)cc1C1CC1 (configuration not stated),/,/,-12,/,/,/
